For seven molecules, growth results are on record in PubChem BioAssay (NCI).

About 83,000 compounds went through this panel and 20% of them were active in at least one assay; those are over-represented in the sample as a whole.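 The test compound was applied at a single concentration to cells in 96-well plates for 48 hours, and percent growth was recorded.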 Values without a mark were called inactive. Active and inactive are the calls of the source. Rule for the calls: active = growth percent below 10; inactive = the rest.

Common to all, as to assay: NCI-60 one-dose screen, 48 h (100 = growth as untreated, 0 = no growth, -100 = all killed)
The test system of one test is SK-MEL-2 melanoma. Particulars: 10 µM unless noted.
The subject of another test is EKVX NSCLC. The conditions noted are these: 10 µM unless noted.
In a further test the test system is SN12C renal. The conditions noted are these: 10 µM unless noted.
In the next test the test system is UO-31 renal. Particulars: 10 µM unless noted.
Another test relates to TK-10 renal. Particulars: 10 µM unless noted.
The test system of another test is ACHN renal. The conditions noted are these: 10 µM unless noted.
For another test, the system named is CAKI-1 renal. The conditions noted are these: 10 µM unless noted.
In another test the test system is A498 renal. The conditions noted are these: 10 µM unless noted.
A further test concerns CCRF-CEM leukemia. The conditions noted are these: 10 µM unless noted.
For the next test, the system named is MOLT-4 leukemia. The conditions noted are these: 10 µM unless noted.
The next test relates to SR leukemia. The conditions noted are these: 10 µM unless noted.
For a further test, the system named is RPMI-8226 leukemia. The conditions noted are these: 10 µM unless noted.
The test system of a further test is OVCAR-8 ovarian. The conditions noted are these: 10 µM unless noted.
The next test deals with OVCAR-5 ovarian. The conditions noted are these: 10 µM unless noted.
The test system of a further test is OVCAR-4 ovarian. The conditions noted are these: 10 µM.
In another test the test system is IGROV1 ovarian. Particulars: 10 µM unless noted.
In another test the test system is OVCAR-3 ovarian. The conditions noted are these: 10 µM unless noted.
Another test deals with HS 578T breast. Particulars: 10 µM unless noted.
In a further test the test system is NCI/ADR-RES ovarian. The conditions noted are these: 10 µM unless noted.
The subject of another test is SK-OV-3 ovarian. The conditions noted are these: 10 µM unless noted.

Regarding `O=C(NNc1ccc(-c2ccccc2)nn1)c1ccccc1`, the growth with SK-MEL-2 melanoma was 107%; with EKVX NSCLC it was 95.2%; in the test with SN12C renal it was 97.2%; with UO-31 renal, 89%; with TK-10 renal, 107%; in the test with ACHN renal, 100%. In addition, the growth was 82.2% with CAKI-1 renal; 92.4% in the test on A498 renal; 107% with CCRF-CEM leukemia; 90.3% in the test on MOLT-4 leukemia; 103% in the test with SR leukemia; 102% in the test with RPMI-8226 leukemia. The growth with OVCAR-8 ovarian is 99.5%; in the test with OVCAR-5 ovarian it was 100%; in the test on OVCAR-4 ovarian it was 96%; in the test with IGROV1 ovarian, 99.3%; in the test with OVCAR-3 ovarian it was 108%; with HS 578T breast, 103%. For the same molecule, in the test on NCI/ADR-RES ovarian, the growth was 102%.
As to `CC(C)(C)c1cc(C(=O)Nc2cc3ccccc3cc2C(=O)NCCN)cc(C(C)(C)C)c1`, the growth was -48.8% (active) in the test on SK-MEL-2 melanoma; -72.9% (active) with EKVX NSCLC; -64.8% (active) in the test with SN12C renal; -85.6% (active) in the test on UO-31 renal; -85.9% (active) in the test on TK-10 renal; -92.3% (active) with ACHN renal. The growth was -84.4% (active) in the test on CAKI-1 renal; -90.7% (active) in the test with A498 renal; -49.6% (active) in the test with CCRF-CEM leukemia; -38.6% (active) with MOLT-4 leukemia; -58.9% (active) with SR leukemia; -47.8% (active) with RPMI-8226 leukemia. For the same molecule, the growth was -37.1% (active) in the test on OVCAR-8 ovarian; -58.4% (active) in the test with OVCAR-5 ovarian; -81.6% (active) in the test with OVCAR-4 ovarian; -55% (active) with IGROV1 ovarian; -96% (active) in the test on OVCAR-3 ovarian; -36.6% (active) with HS 578T breast. The growth in the test with NCI/ADR-RES ovarian was -62.3% (active).
`CC(C)(C)c1cc(C(=O)Nc2ccc(C(=O)NCCN)cc2)cc(C(C)(C)C)c1`: the growth in the test on SK-MEL-2 melanoma was 60.3%; in the test with EKVX NSCLC it was 71.2%; in the test with SN12C renal it was 12.8%; with UO-31 renal, 69.5%; with TK-10 renal, 90.9%; in the test on ACHN renal it was 44.4%. Besides, the growth in the test with CAKI-1 renal was 71.7%; in the test on A498 renal, 13.1%; in the test on CCRF-CEM leukemia, 3.44% (active); in the test with MOLT-4 leukemia, 10.9%; in the test with SR leukemia it was -40.4% (active); in the test on RPMI-8226 leukemia, 15.6%. In addition, the growth in the test on OVCAR-8 ovarian was 72.2%; with OVCAR-5 ovarian it was 49.3%; in the test on OVCAR-4 ovarian it was 62.3%; in the test with IGROV1 ovarian it was 52.9%; in the test with OVCAR-3 ovarian, 54.6%; with HS 578T breast, 81.7%. In addition, the growth with NCI/ADR-RES ovarian was 92.4%.
With `COc1ccc(C2CC(c3ccc4ccccc4c3)=NN2c2nc(O)c(C3=c4cc(OC)ccc4=NC3=O)s2)cc1` (stereo not drawn), the growth was -69.6% (active) in the test with SK-MEL-2 melanoma; -67.3% (active) with EKVX NSCLC; -56% (active) in the test with SN12C renal; -77.3% (active) in the test on UO-31 renal; -71% (active) in the test on TK-10 renal; -51.2% (active) in the test on ACHN renal. The growth with CAKI-1 renal was -59.6% (active); in the test with A498 renal, -83.2% (active); in the test with CCRF-CEM leukemia, 8.68% (active); in the test on MOLT-4 leukemia it was -13.2% (active); with SR leukemia, -30.5% (active); in the test on RPMI-8226 leukemia, 1.78% (active). The growth was -34.6% (active) in the test on OVCAR-8 ovarian; 0.651% (active) with OVCAR-5 ovarian; -45.8% (active) in the test on OVCAR-4 ovarian; -18.5% (active) with IGROV1 ovarian; -55.5% (active) in the test on OVCAR-3 ovarian; -7.14% (active) in the test on HS 578T breast. Further, the growth in the test on NCI/ADR-RES ovarian is 57%.
As for `COc1cc(/C=C/C(=O)/C=C/c2ccc(-n3ccnc3)cc2)ccc1O`, the growth with SK-MEL-2 melanoma was 106%; with EKVX NSCLC, 97.9%; in the test with SN12C renal, 76.6%; with UO-31 renal it was -25.7% (active); with TK-10 renal it was 101%; with ACHN renal, 48.3%. Moreover, the growth in the test with CAKI-1 renal was 91.5%; with A498 renal, 96.8%; in the test on CCRF-CEM leukemia, 37.1%; with MOLT-4 leukemia it was 33.4%; in the test on SR leukemia, 25.1%; in the test with RPMI-8226 leukemia, -5.38% (active). In addition, the growth with OVCAR-8 ovarian was 29.2%; with OVCAR-5 ovarian, 100%; with SK-OV-3 ovarian it was 91.5%; with IGROV1 ovarian, -28.4% (active); in the test with OVCAR-3 ovarian, 34.4%; with HS 578T breast, 86%. Further, the growth with NCI/ADR-RES ovarian was 99%.
In the case of `COc1ccc(NC(=O)Nc2ccc(-c3cccnc3)cc2N2CCC(CO)CC2)cc1`, the growth was 73.6% in the test with SK-MEL-2 melanoma; 60% in the test with EKVX NSCLC; 70.9% in the test with SN12C renal; 97.8% with UO-31 renal; 47.1% in the test on TK-10 renal; 97.3% with ACHN renal. The growth in the test on CAKI-1 renal was 64.1%; in the test on A498 renal, 9.13% (active); with CCRF-CEM leukemia, 95.4%; in the test with MOLT-4 leukemia it was 93.2%; in the test with SR leukemia, 95.2%; in the test on RPMI-8226 leukemia, 54.4%. Also, the growth in the test on OVCAR-8 ovarian is 79.1%; in the test on OVCAR-5 ovarian, 49.6%; with SK-OV-3 ovarian, 71.7%; with IGROV1 ovarian, 110%; with OVCAR-3 ovarian, 40.2%; with HS 578T breast, 62.6%. Also, the growth in the test with NCI/ADR-RES ovarian is 64.4%.
For the molecule `COc1cc(/C=C/C(=O)/C=C/c2ccc(-n3ccnc3C)cc2)ccc1O`, the growth in the test on SK-MEL-2 melanoma is 100%; in the test on EKVX NSCLC it was 102%; with SN12C renal, 91.4%; with UO-31 renal, 4.27% (active); with TK-10 renal it was 88%; in the test with ACHN renal it was 58.8%. Further, the growth is 95.6% with CAKI-1 renal; 78.8% in the test on A498 renal; 35.5% with CCRF-CEM leukemia; 32.4% in the test on MOLT-4 leukemia; 17.8% in the test on SR leukemia; -23.5% (active) in the test with RPMI-8226 leukemia. For the same molecule, the growth in the test on OVCAR-8 ovarian was 34.9%; in the test on OVCAR-5 ovarian, 101%; in the test on SK-OV-3 ovarian, 86.1%; in the test on IGROV1 ovarian, -37.5% (active); in the test on OVCAR-3 ovarian, 23.7%; in the test on HS 578T breast, 68.6%. Besides, the growth in the test with NCI/ADR-RES ovarian was 102%.
